Consider 40 compounds from PubChem BioAssay (NCATS).

Inconclusive results are not listed. Values without a mark were called inactive. The call rests on the fitted dose curve; in most records, active means well fitted cell-killing curve with a large enough effect; inconclusive means small, poorly fitted or top-dose-only effect; inactive means flat fitted curve, though single readings scatter.

The nature of the assay: Cell Viability - N2a (AID 540).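 Further: cells exposed to compound for 40 h at 37 °C; plate controls were DMSO alone for no effect and tamoxifen control for full effect; nearly all actives have a fitted effect of over 45% in size.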 As to conditions: N2a mouse neuroblastoma cell viability; activity change, negative = cytotoxicity: at 92.2 µM (top of the series). From the text:
NIH Chemical Genomics Center [NCGC]
NIH Molecular Libraries Screening Centers Network [MLSCN]
National Institutes of Environmental Health Sciences [NIEHS]
National Toxicology Program [NTP]
We have developed a 1536-well cell-based assay for quantitative high throughput screening (qHTS) against a number of cell lines to determine in vitro cytotoxicity of small molecules. This particular assay uses the N2a cell line which is derived from mouse neuroblastoma.
NCGC Assay Protocol Summary:
The CellTiter-Glo luminescent cell viability assay (Promega) is a homogeneous method to measure the number of viable cells in culture. The end point readout of this assay is based on quantitation of intracellular ATP, an indicator of metabolic activity, using the luciferase reaction. Luciferase catalyzes the oxidation of beetle Luciferin to oxyluciferin and light in the presence of ATP. The luminescent signal is proportional to amount of ATP present.
Using the CellTiter-Glo luminescent cell viability assay, the amount of cellular ATP was measured in the N2a cell line with complete culture medium following compound treatment for 40 hours. The assay was performed in opaque white Kalypsys 1536-well plates. In the screen, tamoxifen and doxorubicin were used as positive controls. Library compounds were measured for their ability to cause acute toxicity in the cell line, as reflected by a decrease in intracellular ATP levels, in a concentration-dependent manner. […] AC50 values were determined from concentration-response data modeled with the standard Hill equation.
qHTS protocol for CellTiter Glo N2a cellular assay
[Step] [Parameter] [Value] [Description]
1. Reagent; 5 uL; 1500 N2a cells/well
2. Time; 5 hr; 37 °C incubation
4. Controls; 23 nL; Tamoxifen 0.34 uM to 100 uM & Doxorubicin 0.02 nM to 100 uM
5. Time; 40 hr; 37 °C incubation
6. Reagent; 5 uL; CellTiter Glo reagent
7. Time; 20 min; Room Temperature
8. Detection; Luminescence; Viewlux plate reader
Keywords: cell viability, cytotoxicity, N2a cell line, luminescence, NTPHTS, NTPHTS_NCGC, NIEHS, EPA, DSSTox, MLSMR, MLSCN, NIH Roadmap, qHTS, NCGC
Regarding `CCOC(=O)CC(SP(=O)(OC)OC)C(=O)OCC` (stereo not given), the “activity change, negative = cytotoxicity” value is 11%. In the case of `CC(C)(Cl)Cl` it was 5.45%. Turning to `ClCC(Br)CBr` (stereo not given), the “activity change, negative = cytotoxicity” value was 2.29%.

Consider `c1ccc(OCC2CO2)cc1` (stereo not given), for which the “activity change, negative = cytotoxicity” value is -7.28%. In the case of `[C-]1=CC=CC1.[C-]1=CC=CC1.[Cl-].[Cl-].[Ti+4]` it was 3%.

In the case of `Clc1ccccc1`, the “activity change, negative = cytotoxicity” value was -5.88%.

Consider `C=CCCl`, for which the “activity change, negative = cytotoxicity” value was 7.14%. To `CC(C)(C)OOC(=O)c1ccccc1` belongs -15.5%. As for `CC1CC(=O)O1` (stereo not given), the “activity change, negative = cytotoxicity” value was 5.3%.

With `ClCCBr`, the “activity change, negative = cytotoxicity” value is 1.96%. Regarding `Cc1ccc(N)cc1C`, the “activity change, negative = cytotoxicity” value was 5.7%.

Consider `O=C(O)C(Br)Br`, for which the “activity change, negative = cytotoxicity” value was -6.43%. To `ClCc1ccccc1` belongs 7.85%.

On to `C=CCBr`, for which the “activity change, negative = cytotoxicity” value was 0.47%. In the case of `FC(Cl)(Cl)Cl` it was -7.32%; in that of `ClC=CCl`, -12%; in that of `O=Cc1ccc(Cl)cc1Cl`, 9.23%.

For `ClCCCCl`, the “activity change, negative = cytotoxicity” value is -9.1%. In the case of `COC(=O)Nc1nc2ccccc2[nH]1` it was -14.3%; in that of `CN(C)C(=O)Nc1cccc(C(F)(F)F)c1`, -7.88%. To `C=CCOCC1CO1` (stereo not given) belongs -3.84%; to `CCSC(=O)N1CCCCCC1`, -5.34%; to `O=[N+]([O-])c1ccccc1CCl`, -15.6%. In the case of `O=C(Cc1ccccc1)OCc1ccccc1` it was -4.2%; in that of `O=C(Cl)OCc1ccccc1`, 7.02%. Consider `N#CCc1ccccc1`, for which the “activity change, negative = cytotoxicity” value was -7.34%. In the case of `ClCc1ccccn1` it was -0.684%. To `CCN(N=O)C(N)=O` belongs -0.739%; to `NNC(N)=S`, 7.45%.

Consider `OCCCCO`, for which the “activity change, negative = cytotoxicity” value is -12.6%. Take `Cc1cc(N=Nc2ccccc2C)ccc1N`: the “activity change, negative = cytotoxicity” value was -52.3%.

As to `N#CCBr`, the “activity change, negative = cytotoxicity” value was -14.2%. In the case of `Cc1cccc(C)c1N` it was 4.57%; in that of `Nc1ncc([N+](=O)[O-])s1`, 0.448%; in that of `Nc1cc(Cl)cc(Cl)c1`, -5.01%. Consider `CN1CSC(=S)N(C)C1`, for which the “activity change, negative = cytotoxicity” value is -20.6%. With `CCCCCCCCCCCCCl`, the “activity change, negative = cytotoxicity” value is 8.52%.

In the case of `O=C(Cl)c1ccccc1F`, the “activity change, negative = cytotoxicity” value was -5.94%. In the case of `Cc1cc(-c2ccc(N)c(C)c2)ccc1N` it was -10.3%; in that of `C=CCc1cc(OC)c2c(c1)OCO2`, 3.82%.
